SMILES strings stand for the structures. Records with an inconclusive call do not appear. Activity calls are given as the source filed them. Unless noted, calls come from the whole dose curve; as a rule, active = well fitted curve in the direction sought with a large enough effect; inconclusive = small, poorly fitted or top-dose-only effect, or another doubt; inactive = no such curve, though single readings can be large; an effect the other way counts as inactive or inconclusive.

A short description of assay [1]: Cytometric Cell-Based qHTS for Inhibitors of the mTORC1 Signaling Pathway in MEF (Tsc2-/-, p53-/-) Cells (AID 2660).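 Note: percent of cells above a phospho-rpS6 to PI ratio cutoff in each well; series mostly up to about 38 µM.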 The procedure, abridged:
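Tsc2-/-, p53-/- MEFs (empty vector) exposed to compound 24 h at 37 C, fixed, stained with Alexa-488 anti-phospho-rpS6 Ser235/236 and propidium iodide. Acumen laser scanning; phospho-S6/PI ratio thresholded against 7.5 nM rapamycin, reported as % positive cells.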
Background: Quantitative high-throughput screening tests each substance at several concentrations.

Assay [2] can be described thus: High Content Imaging Cell-Based qHTS for Inhibitors of the mTORC1 Signaling Pathway in MEF (Tsc2-/-, p53-/-) Cells (AID 2666).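 Note: percent of cells scored positive for phospho-rpS6 Ser235/236 immunostaining by imaging.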 Note: potency is the fitted concentration of half-maximal effect. In short, it runs like this:
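MEF Tsc2-/- p53-/- (empty vector), DMEM/10% FBS; cpd 24 h 37 °C; PFA fix, Alexa-488 p-rpS6 S235/236 Ab, Hoechst; imaged; rapamycin-defined inhibition; % positive cells/well.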

The nature of assay [3]: High Content Imaging Cell-Based qHTS for Inhibitors of the mTORC1 Signaling Pathway in MEF Cells (AID 2667). Note: potency is the fitted concentration of half-maximal effect. In short, it runs like this:
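Read-out is the share of phospho-rpS6-positive cells per well, from Hoechst-normalized Alexa-488 Ser235/236 staining imaged on IN Cell. Cells: WT Tsc2-expressing Tsc2-/-, p53-/- MEFs exposed to compound for 24 hrs.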

Assay [4] addresses Ubiquitin carboxyl-terminal hydrolase 2 (Homo sapiens) (UniProt O75604). The assay is described as follows: qHTS Validation Assay for Inhibitors of Ubiquitin-specific Protease USP2a Using CHOP2 as the Reporter (AID 463106). In short, it runs like this:
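Fluorescence read-out at Ex 485nm/Em 531nm after 60min RT, following addition of 25nM Ub-CHOP2 plus 25nM reporter substrate to USP2 core (10nM) pretreated 30min with compound. Data normalized to NEM full inhibition; concentration-response curves fitted.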

Assay [5] addresses DNA polymerase III PolC-type (Bacillus subtilis (strain 168)) (UniProt P13267). The assay is described as follows: qHTS Validation Assay for the Inhibitors of DNA Replication in Gram-Positive Bacteria (AID 485295).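 Note: PicoGreen fluorescence of double-stranded DNA made on primed circular M13 template; series mostly up to about 57 µM.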 In short, it runs like this: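 Reconstituted B. subtilis holoenzyme (Pol III, beta clamp, SSB, primase) was preincubated with compound at room temperature, then given single-stranded circular M13Gori plus dNTPs and NTPs. EDTA-containing PicoGreen stopped the reaction, and dsDNA product was read by fluorescence.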

Assay [6] concerns the target Tumor susceptibility gene 101 protein (Homo sapiens) (UniProt Q99816). The experiment in a line: qHTS Validation Assay for Iinhibitors of HIV-1 Budding by Blocking the Interaction of PTAP/TSG101 (AID 485342; calls by dose curve). The procedure, abridged: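 Tsg101 binding domain (10 uM final) in pH 7.5 HEPES/NaCl/Tween 20/EDTA/TCEP buffer was mixed with pin-transferred compounds, then FITC-labeled PTAP peptide (50 nM final) was added; after 20 min at r.t., fluorescence polarization was read.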

Assay [7] deals with Beta-2 adrenergic receptor (Homo sapiens) (UniProt P07550). The assay is described as follows: qHTS validation assay of beta-arrestin-biased ligands of beta2-adrenergic receptor (AID 485366). The procedure, abridged:
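qHTS, Tango cells, 1500 cells/well, DMEM + 1% FBS. Cpd 18 hr at 37 degrees C. Luciferin/ATP/CoA detection mix, 15 min RT, luminescence read. %Activity from corrected signal; CRC fit, curve class.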

Assay [8] can be described thus: qHTS Validation Assay to Find Inhibitors of Chronic Active B-Cell Receptor Signaling (AID 485345; active = well fitted curve in the direction sought with a large enough effect in the main read-out, with a control signal flat, not every such curve was filed as active). In short, it runs like this:
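TMD8 ABC-DLBCL cells stably carrying doxycycline-inducible IkappaBalpha–green luciferase fusion plus unfused red luciferase; compounds 46 uM to 3 nM, 4 h at 37C with doxycycline. Corrected green/red luminescence ratio normalized to 10 uM MG-132 and basal cell wells; curves fitted.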

Assay [9] can be described thus: Cytometry Cell-Based qHTS for Inhibitors of the mTORC1 Signaling Pathway in MEF cells (AID 2668). Note: potency is the fitted concentration of half-maximal effect. In short, it runs like this: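 WT MEFs (Tsc2-/-, p53-/- stably re-expressing WT Tsc2) in DMEM + 10% FBS received compounds 24 hrs after plating, for 24 hrs at 37 degree Celsius. Fixed cells stained with Alexa-488 anti-phospho-rpS6 Ser235/236 and propidium iodide; laser-scanning cytometry read-out.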

Ubiquitin carboxyl-terminal hydrolase 2 (Homo sapiens), sequence (O75604 whole entry, looked up): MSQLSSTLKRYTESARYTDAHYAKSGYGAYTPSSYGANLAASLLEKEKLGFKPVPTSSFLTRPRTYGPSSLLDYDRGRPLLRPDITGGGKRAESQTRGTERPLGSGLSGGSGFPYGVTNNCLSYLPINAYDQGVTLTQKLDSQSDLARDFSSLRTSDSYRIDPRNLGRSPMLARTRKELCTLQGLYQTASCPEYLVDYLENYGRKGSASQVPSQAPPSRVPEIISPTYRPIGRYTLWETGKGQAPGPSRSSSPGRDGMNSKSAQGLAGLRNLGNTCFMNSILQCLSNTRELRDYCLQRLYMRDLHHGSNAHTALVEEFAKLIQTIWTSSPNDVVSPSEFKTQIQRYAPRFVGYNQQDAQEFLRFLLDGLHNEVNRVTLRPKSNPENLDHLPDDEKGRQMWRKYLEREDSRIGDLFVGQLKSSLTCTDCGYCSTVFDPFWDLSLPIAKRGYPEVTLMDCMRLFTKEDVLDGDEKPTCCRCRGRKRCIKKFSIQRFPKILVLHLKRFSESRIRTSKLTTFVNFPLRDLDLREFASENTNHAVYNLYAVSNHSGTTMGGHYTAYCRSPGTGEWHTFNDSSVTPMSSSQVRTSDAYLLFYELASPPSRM
Beta-2 adrenergic receptor (Homo sapiens), sequence (P07550 whole entry, looked up): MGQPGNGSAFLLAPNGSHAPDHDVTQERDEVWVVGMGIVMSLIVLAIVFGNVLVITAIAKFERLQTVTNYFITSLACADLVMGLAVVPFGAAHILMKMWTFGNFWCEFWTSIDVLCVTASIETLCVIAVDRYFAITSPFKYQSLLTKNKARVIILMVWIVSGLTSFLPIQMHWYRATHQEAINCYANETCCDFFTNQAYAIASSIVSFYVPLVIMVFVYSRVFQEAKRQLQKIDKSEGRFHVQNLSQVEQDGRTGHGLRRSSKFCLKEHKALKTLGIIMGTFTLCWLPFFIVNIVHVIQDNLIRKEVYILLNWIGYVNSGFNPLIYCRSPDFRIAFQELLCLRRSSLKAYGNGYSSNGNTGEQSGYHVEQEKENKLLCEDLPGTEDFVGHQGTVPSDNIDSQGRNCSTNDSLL
Tumor susceptibility gene 101 protein (Homo sapiens), sequence (Q99816 whole entry, looked up, the tested form may be a part): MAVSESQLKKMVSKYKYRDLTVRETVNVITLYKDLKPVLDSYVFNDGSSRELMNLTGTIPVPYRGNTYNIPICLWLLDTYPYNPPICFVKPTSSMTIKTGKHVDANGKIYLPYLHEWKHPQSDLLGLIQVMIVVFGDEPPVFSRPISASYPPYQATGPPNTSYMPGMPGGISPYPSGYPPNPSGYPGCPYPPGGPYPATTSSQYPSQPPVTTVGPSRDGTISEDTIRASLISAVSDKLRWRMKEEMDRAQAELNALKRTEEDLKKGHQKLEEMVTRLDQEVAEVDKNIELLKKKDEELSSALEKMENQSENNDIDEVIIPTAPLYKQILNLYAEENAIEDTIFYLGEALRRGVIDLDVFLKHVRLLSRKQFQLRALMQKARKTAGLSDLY
DNA polymerase III PolC-type (Bacillus subtilis (strain 168)), sequence (P13267 whole entry, looked up): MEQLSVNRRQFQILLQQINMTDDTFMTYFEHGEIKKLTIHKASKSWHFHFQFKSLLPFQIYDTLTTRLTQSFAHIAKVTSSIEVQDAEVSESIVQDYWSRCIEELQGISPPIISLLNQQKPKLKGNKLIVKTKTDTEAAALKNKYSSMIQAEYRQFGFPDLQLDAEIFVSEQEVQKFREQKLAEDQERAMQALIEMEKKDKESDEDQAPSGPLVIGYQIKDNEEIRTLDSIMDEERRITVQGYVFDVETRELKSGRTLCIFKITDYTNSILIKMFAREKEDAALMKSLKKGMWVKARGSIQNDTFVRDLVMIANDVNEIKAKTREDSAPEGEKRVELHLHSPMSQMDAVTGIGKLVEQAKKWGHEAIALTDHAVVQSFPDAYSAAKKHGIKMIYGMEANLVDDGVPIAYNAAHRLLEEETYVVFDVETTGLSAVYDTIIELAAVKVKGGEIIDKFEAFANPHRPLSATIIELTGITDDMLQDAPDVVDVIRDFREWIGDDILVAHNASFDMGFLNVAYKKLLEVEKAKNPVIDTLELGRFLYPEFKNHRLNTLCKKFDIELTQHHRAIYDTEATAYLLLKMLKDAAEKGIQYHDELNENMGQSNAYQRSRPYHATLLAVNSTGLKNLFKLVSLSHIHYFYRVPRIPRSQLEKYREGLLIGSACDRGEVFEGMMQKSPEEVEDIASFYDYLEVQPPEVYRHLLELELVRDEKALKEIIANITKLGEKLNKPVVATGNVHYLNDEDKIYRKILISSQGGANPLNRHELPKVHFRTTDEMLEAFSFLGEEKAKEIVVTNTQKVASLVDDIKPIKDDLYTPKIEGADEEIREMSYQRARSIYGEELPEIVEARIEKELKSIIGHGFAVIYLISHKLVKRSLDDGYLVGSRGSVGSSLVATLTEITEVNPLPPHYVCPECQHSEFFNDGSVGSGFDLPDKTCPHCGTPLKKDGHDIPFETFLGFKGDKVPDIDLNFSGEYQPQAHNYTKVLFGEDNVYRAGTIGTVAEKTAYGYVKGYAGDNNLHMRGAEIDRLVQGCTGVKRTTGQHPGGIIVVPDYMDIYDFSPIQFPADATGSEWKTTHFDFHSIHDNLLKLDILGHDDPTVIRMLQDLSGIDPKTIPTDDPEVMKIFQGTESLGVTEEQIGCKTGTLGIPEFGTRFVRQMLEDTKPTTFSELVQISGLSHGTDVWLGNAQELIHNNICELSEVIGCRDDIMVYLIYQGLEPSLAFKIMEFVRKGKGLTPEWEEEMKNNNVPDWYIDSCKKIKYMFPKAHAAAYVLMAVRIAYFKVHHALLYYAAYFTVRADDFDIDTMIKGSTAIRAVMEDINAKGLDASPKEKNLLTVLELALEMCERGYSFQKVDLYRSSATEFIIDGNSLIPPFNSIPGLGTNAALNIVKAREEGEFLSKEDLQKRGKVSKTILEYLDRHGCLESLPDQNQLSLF

Consider `CSc1nc(N)c2ncn([C@@H]3O[C@H](COP(=O)(O)OP(=O)(O)O)C(O)[C@H]3O)c2n1` (some centres undefined), for which the compound was called inactive in [1], in assay [6] and in [7]. Further, the Potency entry in assay [2], in assay [3], in [4] and in assay [5] was “inactive” in each case.
For the compound `CN1Cc2sccc2C(c2ccc(O)c(O)c2)C1` (centres undefined), the Potency result in [3], in [4] and in [5] was “inactive” in each case. In addition, the outcome in [6], in [8] and in assay [7] was inactive.
For `CC(O)C(O)[C@H]1CNc2nc(N)[nH]c(=O)c2N1` (some centres undefined), the outcome in assay [1], in [8] and in assay [7] was inactive. Besides, the Potency result in assay [2], in assay [3], in assay [9], in [4] and in assay [5] was “inactive” in each case.
Consider `C=CCNc1ncnc2ccc(Br)cc12`, for which the compound was called inactive in assay [1], in assay [6] and in [7]. Also, the Potency entry in [2], in assay [3], in [4] and in assay [5] was “inactive” each time.
Regarding `OC[C@H]1O[C@H](n2cnc3c(N[C@H]4CCC[C@@H]4O)ncnc32)[C@H](O)[C@@H]1O`, the result in assay [1], in assay [6] and in assay [7] was inactive. Further, the Potency entry in assay [2], in assay [3], in [9], in [4] and in assay [5] was “inactive” in each case.
Regarding `N#Cc1cc([N+](=O)[O-])c2sc(C(N)=O)[n+]([O-])c2c1`, the Potency in assay [2] is 18500 nM (active). In addition, the Potency entry in [3], in assay [4] and in assay [5] was “inactive” in each case. Also, the outcome in assay [6] was inactive.
Consider `Brc1c(Br)c(Br)c2[nH]cnc2c1Br`, for which the compound was classed as inactive in [1], in [6] and in assay [7]. For the same compound, the Potency entry in assay [2], in assay [3], in assay [4] and in assay [5] was “inactive” in each case.
As to `O=c1cc(-c2ccccc2F)[nH]c2cc3c(cc12)OCO3`, the compound was called inactive in [1], in assay [6] and in [7]. Besides, the Potency entry in [2], in [3], in assay [4] and in assay [5] was “inactive” throughout.
Consider `COc1ccc(-c2cc3ncc(C)n3c(Nc3ncccc3C(N)=O)n2)cc1OC`, for which the Potency result in [2], in assay [3], in assay [4] and in assay [5] was “inactive” throughout. Also, the result in [6] was inactive.
For `CCCCCCCCCCC(C)(C)C(=O)Nc1c(OC)cc(OC)cc1OC`, the outcome in assay [1], in assay [6], in [8] and in assay [7] was inactive. For the same compound, the Potency entry in [2], in assay [3], in assay [9] and in assay [4] was “inactive” throughout.
Take `CN(C)CCCc1cc(C(=O)Nc2ccc(-c3ccncc3)cc2)ccc1O`: the compound was called inactive in assay [1], in [6] and in [7]. Further, the Potency entry in assay [2], in [3], in assay [9], in assay [4] and in assay [5] was “inactive” in each case.
In the case of `C[C@H]1CC2C3CCC4=CC(=O)C=C[C@]4(C)[C@@]3(Cl)[C@@H](O)C[C@]2(C)[C@@]1(O)C(=O)CO` (some centres undefined), the outcome in assay [1], in assay [6] and in assay [7] was inactive. Besides, the Potency entry in assay [3], in assay [9], in [4] and in assay [5] was “inactive” throughout.
With `CNCCc1cnc(CCC(c2ccccc2)c2ccccc2)[nH]1`, the Potency result in assay [4] and in assay [5] was “inactive” in each case. The compound was called inactive in [6] and in [7].
As for `CC[n+]1c(/C=C/C=C2/N(C)c3ccccc3C2(C)C)sc2ccccc21`, the compound was classed as inactive in assay [1] and in [7]. For the same compound, the Potency entry in [2] and in assay [5] was “inactive” throughout. In addition, the Potency is 52.1 nM (active) in assay [3] and 82.6 nM (active) in [9].
For the compound `Nc1ncnc2c1nc(Br)n2C1OC2COP(=O)(O)O[C@@H]2C1O` (some centres undefined), the Potency entry in [2], in assay [3], in assay [9], in assay [4] and in assay [5] was “inactive” throughout. Further, the compound was classed as inactive in [6], in [8] and in assay [7].
`CN(CC[C@@H](Oc1ccc(C(F)(F)F)cc1)c1ccccc1)CC(=O)O`: the outcome in [1], in [6], in assay [8] and in [7] was inactive. In addition, the Potency result in assay [9], in assay [4] and in assay [5] was “inactive” each time.
`CCCn1c(=O)c(C)cn2nc(N)nc12`: the call in assay [1], in [6], in [8] and in [7] was inactive. The Potency entry in assay [9], in assay [4] and in assay [5] was “inactive” throughout.
Consider `Cc1cc(Cn2cnc3c2C[C@@H](C(=O)O)N(C(=O)C(c2ccccc2)c2ccccc2)C3)ccc1N`, for which the result in assay [1], in assay [6], in [8] and in assay [7] was inactive. Further, the Potency entry in assay [3], in assay [4] and in [5] was “inactive” in each case.
For the compound `C[C@](Cc1ccc(O)c(O)c1)(NN)C(=O)O`, the compound was classed as inactive in [1], in [6] and in [8]. Moreover, the Potency entry in [2], in [3], in assay [4] and in assay [5] was “inactive” each time.

Source of the values: PubChem BioAssay (NCATS).
